ASK1 inh: ASK1 kinase inhibitors, primary screen, biochemical, AlphaScreen; AlphaScreen MKK6 phosphorylation by ASK1, luminescence; inhibition, % at 7.44 µM; actives 0.99% (n = 22,000); AID 1159602, 2016; in the data active = inhibition above about 35%;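 note: 0% = median of compound wells and 100% = no enzyme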
ULK1 primary: ULK1 kinase inhibitors, primary screen, biochemical, AlphaScreen. inhibition, % at 5.96 µM. actives 1.9% (n = 30,000). AID 1259251, 2017. AlphaScreen Atg13 phosphorylation by ULK1, luminescence; in the data active = inhibition above about 43%;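 note: 0% = median of compound wells and 100% = no enzyme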
Target sequence (O75385 whole entry, looked up): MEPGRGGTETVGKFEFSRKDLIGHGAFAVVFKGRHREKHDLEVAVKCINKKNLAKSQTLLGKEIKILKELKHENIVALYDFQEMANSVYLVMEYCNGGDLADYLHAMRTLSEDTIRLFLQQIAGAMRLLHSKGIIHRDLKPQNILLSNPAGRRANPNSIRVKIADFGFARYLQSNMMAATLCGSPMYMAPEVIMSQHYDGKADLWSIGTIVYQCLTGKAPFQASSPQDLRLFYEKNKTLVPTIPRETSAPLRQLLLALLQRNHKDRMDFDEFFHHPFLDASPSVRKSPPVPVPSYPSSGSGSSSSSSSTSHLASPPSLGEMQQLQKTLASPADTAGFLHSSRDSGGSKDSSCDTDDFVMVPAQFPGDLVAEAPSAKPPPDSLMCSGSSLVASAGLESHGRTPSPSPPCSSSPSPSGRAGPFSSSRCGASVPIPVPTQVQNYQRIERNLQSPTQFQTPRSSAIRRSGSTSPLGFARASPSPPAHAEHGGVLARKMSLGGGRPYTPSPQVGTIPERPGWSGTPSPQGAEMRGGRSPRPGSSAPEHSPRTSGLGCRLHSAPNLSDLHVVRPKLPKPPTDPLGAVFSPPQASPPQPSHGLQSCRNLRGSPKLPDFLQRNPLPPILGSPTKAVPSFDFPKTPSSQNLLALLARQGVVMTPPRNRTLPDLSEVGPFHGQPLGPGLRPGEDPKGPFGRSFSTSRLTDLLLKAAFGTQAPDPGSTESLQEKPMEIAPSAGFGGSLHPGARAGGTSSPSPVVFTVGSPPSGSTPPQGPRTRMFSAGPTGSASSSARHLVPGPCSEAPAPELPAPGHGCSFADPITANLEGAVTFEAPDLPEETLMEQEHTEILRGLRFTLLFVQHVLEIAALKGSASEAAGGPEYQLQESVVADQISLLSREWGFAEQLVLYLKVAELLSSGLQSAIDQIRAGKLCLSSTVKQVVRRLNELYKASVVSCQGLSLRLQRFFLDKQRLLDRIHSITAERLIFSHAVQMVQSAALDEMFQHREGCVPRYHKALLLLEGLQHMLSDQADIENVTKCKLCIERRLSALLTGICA
Active calls of the source: *; nt = not tested or not shown; ! = not active in a repeat. The list is not random: actives were taken first. Their share in the collection is about 2.4%.

SMILES	ASK1 inh	ULK1 primary
c1ccc(CNc2ncnc3nc(Nc4ccccc4)[nH]c23)cc1	-10.4	-18.6
O=C(c1ccc(Nc2nccc(-c3ccc4nc(C5CC5)[nH]c(=O)c4c3)n2)cc1)N1CCCC1	-70.6	84.1*
O=C(Nc1ccc(N2CCOCC2)cc1)C1CCN(c2ccc(Nc3ccc4ncccc4c3)nn2)CC1	-18.5	49.5*
Nc1cccc(-c2cc(NCc3cccnc3)nc(N)n2)c1	-2.8	55.4*
CCN(CC)C(=O)C1CCCN(c2cc(Nc3ccc(N4CCOCC4)cc3)ncn2)C1 (stereo not given)	-0.9	8.8
c1cncc(CNc2nc(Nc3ccc4c(c3)OCO4)c3ncn(-c4ccsc4)c3n2)c1	28.6	52.9*
CNC(=O)c1ccccc1Nc1cc(Nc2ccc(N3CCS(=O)CC3)cc2OC)ncc1C#N	22.2	89.8*
Fc1ccc(-c2n[nH]c3ccc(-c4ncn[nH]4)cc23)cc1	-69.1	71.3*
CCCNc1ccnc(-c2cccs2)n1	10.2	-9.1
CC(=O)Nc1ccc(NC(=O)c2ccc3nc(-c4ccc(C(=O)N5CCN(C)CC5)cc4)sc3c2)cc1	19.0	-4.9
Cc1cc(NC2CCN(Cc3ccccc3)CC2)nc(N2CCC(N3CCOCC3)CC2)n1	4.7	1.3
c1cc(-n2cnc3c(Nc4ccc5c(c4)OCO5)nc(NCc4ccc5c(c4)OCO5)nc32)cs1	17.0	0.3
Cn1ccc(-c2ccccc2Nc2ccnc(Nc3ccc(N4CCOCC4)cc3)c2)n1	19.4	-3.8
CC(C)N(CCNC(=O)c1cnc(N2CCN(c3ccccn3)CC2)s1)C(C)C	0.2	-1.3
Cn1c(Nc2nccc(NCCc3ccc(O)cc3)n2)nc2ccccc21	-2.1	3.7
CC(=O)Nc1ccccc1Nc1cc(Nc2ccc3c(c2)CC(=O)N3)ncc1C(F)(F)F	-12.0	82.2*
Cc1nc(C)n(-c2ccc(Nc3nccc(-c4cc(F)cc(-c5cnoc5)c4)n3)cc2)n1	33.9	45.1*
O=C(NCc1nc2ccccc2[nH]1)c1cccc(N2CCOCC2)c1	-0.1	-2.3
COc1ccc(Nc2nc(NCc3cccc(C(F)(F)F)c3)c3ncn(C(C)C)c3n2)cc1	15.5	-20.3
Cc1n[nH]c(C)c1-c1ccc2nc(C(C)C)[nH]c(=O)c2c1	6.2	59.9*
Cc1cccc(NC(=O)c2ccc(Br)o2)c1N1CCC2(CC1)OCCO2	-4.1	-1.0
Nc1nc(Nc2ccc(N3CCOCC3)cc2)cc(Nc2nccc3ccccc23)n1	25.2	-18.8
CCN(CC)CCCC(C)Nc1c2ccc(Cl)cc2nc2ccc(OC)cc12 (stereo not given)	nt	3.5
CC(C)OC(=O)c1ccc2c(c1)C(=O)N(c1cccc([N+](=O)[O-])c1)C2=O	nt	4.8
CNC(=O)c1ccccc1Nc1cc(NC(=O)C2CCc3ccccc32)ncc1C(F)(F)F (stereo not given)	3.5	34.5
SMILES	ASK1 inh	ULK1 primary
CNC(=O)c1ccccc1Nc1cc(NC(=O)Cc2ccc(F)cc2)ncc1C(F)(F)F	-12.3	57.1*
O=C1CCCN1CCCNc1nc(Nc2ccc(Oc3ccccc3)cc2)c2[nH]cnc2n1	29.5	-22.0
C=C1c2c(Cl)ccc(O)c2C(O)=C2C(=O)[C@]3(O)C(O)=C(C(N)=O)C(=O)[C@@H](N(C)C)[C@@H]3[C@@H](O)[C@H]12	nt	72.1*
c1cc(Nc2nc(NC3CC3)c3ncn(C4CCCCC4)c3n2)ncn1	-39.8	43.7*
O=C1CCCN1CCCNc1ccnc(N2CCN(Cc3ccc4c(c3)OCO4)CC2)n1	-13.8	6.4
COc1ccc(-c2nc(NCc3cccc(C(F)(F)F)c3)c3ncn(Cc4ccc(C(F)(F)F)cc4)c3n2)cc1	-6.6	-19.1
O=C(CCl)Nc1ccc(CN2CCCC2)cc1	nt	66.1*
Cc1[nH]nc2ccc(Nc3nccc(-c4cncc(N5CCOCC5)c4)n3)cc12	7.1	48.6*
CC(=O)Nc1ccc(Nc2nc(N3CCCC3CO)ncc2C)cc1 (stereo not given)	-6.8	7.8
c1cc(-n2cnc3c(Nc4ccc5c(c4)OCO5)nc(NCCN4CCOCC4)nc32)cs1	26.2	25.0
O=C(Cc1ccc2c(c1)OCO2)Nc1cc(Nc2ccccc2-c2nn[nH]n2)c(C(F)(F)F)cn1	18.5	-4.6
CS(=O)(=O)c1ccc(NCCc2ccccc2)cc1	nt	68.2*
CC(=O)Nc1ccc(Nc2nc(Nc3ccc(N4CCOCC4)cc3)nc3c2ncn3C(C)C)cc1	23.2	16.4
FC(F)(F)c1ccc(Nc2nc(Nc3ccc(N4CCOCC4)cc3)c3ncn(-c4ccsc4)c3n2)cc1	16.8	-8.4
Cc1ccc(-c2cccc3cnc(Nc4cccc(C(=O)N5CCN(C)CC5)c4)nc23)cn1	9.1	61.6*
COc1cc(Nc2ncnc3nc(-c4ccc(C(N)=O)cc4)[nH]c23)cc(OC)c1OC	25.2	5.6
COc1cc2nc(-c3csc4ccccc34)nc(Nc3ccc(N4CCOCC4)cc3)c2cc1OC	28.9	-28.2
CCCNc1cc(Nc2ccccn2)nc(N)n1	-1.4	1.2
CNC(=O)c1ccccc1Nc1cc(Nc2ccc3[nH]cc(C(=O)C(=O)N(C)C)c3c2)ncc1C(F)(F)F	-14.2	75.1*
COCCn1c(SCc2cccnc2)nc2c(c1=O)SC(C)C2 (stereo not given)	nt	4.9
CN(C)CC(=O)Nc1cccc(CNC(=O)Nc2ccc(-c3cn[nH]c3)cc2)c1	11.8	95.5*
CC(C)n1cnc2c(NC3CCN(Cc4ccccc4)CC3)nc(Nc3ccncn3)nc21	12.5	14.8
COc1cc2nc(Nc3ccccn3)nc(Nc3ccc(N4CCOCC4)cc3)c2cc1OC	8.5	-9.5
Cc1cnc(Nc2ccc(N3CCOCC3)cc2)nc1Nc1ccccc1C(N)=O	-59.4	95.3*
O=C(NCc1ccccc1)c1ccc2cncc(-c3ccccc3)c2n1	nt	73.6*
SMILES	ASK1 inh	ULK1 primary
Cn1c(Nc2nc(Nc3ccc(N4CCOCC4)cc3)c3[nH]cnc3n2)nc2ccccc21	14.7	1.5
CC(C)n1c(Nc2ccc(N3CCOCC3)cc2)nc2c(Nc3ccccc3)ncnc21	20.8	-11.3
N#Cc1cc(-c2ccnc(Nc3ccc(N4CCOCC4)cc3)n2)cc(N2CCN(C3CC3)CC2)c1	-6.3	7.7
O=C(Nc1ccc2nc(-c3ccco3)c(-c3ccco3)nc2c1)N1CCCC1	nt	67.5*
CN1CCN(c2ccc(-c3nc4ccc(C(=O)NCCO)cc4s3)cc2)CC1	-10.6	2.9
c1ccc(CNc2ncnc3nc(N4CCN(Cc5ccc6c(c5)OCO6)CC4)[nH]c23)cc1	0.2	-12.9
N#Cc1cc(-c2ccnc(Nc3ccc(N4CCCCC4)cc3)n2)cc(N2CCOCC2)c1	4.8	-4.8
O=C1CCCN1CCCNc1nc(NCCN2CCOCC2)nc2c1ncn2Cc1ccc(C(F)(F)F)cc1	-15.3	-3.6
c1ccc(CN2CCC(Nc3cc(Nc4ccc(N5CCOCC5)cc4)ncn3)CC2)cc1	-4.8	8.4
CCCNc1nc(-c2ccc(C(=O)N3CCN(C)CC3)cc2)nc2c1ncn2Cc1ccc(C(F)(F)F)cc1	7.1	-25.8
COc1ccc(CCNC(=O)c2ccnc(Nc3ccc4ncccc4c3)c2)cc1	-0.2	-12.4
O=C1CCCN1CCCNc1nc(Nc2ccc(N3CCOCC3)cc2)nc2nc[nH]c12	3.3	53.8*
c1cn(Cc2ccc(Nc3nccc(-c4cncc(N5CCOCC5)c4)n3)cc2)cn1	-3.7	60.4*
Cc1nc(NC2CC2)cc(-c2cncc(-c3cc4ccccc4s3)c2)n1	nt	4.4
Nc1nc(NC2CC2)c2ncn(C3C=CC(CO)C3)c2n1 (stereo not given)	nt	1.4
CNC[C@H](O)c1ccc(O)c(O)c1	nt	-0.3
COc1ccc(CC(=O)Nc2ncc3ccc(-c4cn[nH]c4)cc3c2Cl)cc1	0.7	83.0*
O=C(CCl)Nc1ccc2nsnc2c1	nt	2.5
CNC(=O)c1ccccc1Nc1cc(Nc2ccc(C(=O)N3CC[C@H](O)C3)cc2OC)ncc1C(F)(F)F	7.5	88.0*
COc1ccc(CCNC(=O)c2ccnc(NCc3cccnc3)c2)cc1	-9.9	8.0
CC(=O)Nc1ccc(Nc2nc(-c3ccc(N4CCOCC4)nc3)ncc2C)cc1	-2.6	58.6*
C/C(=N\O)C1C(=O)c2ccccc2C1=O	nt	-25.0

High-throughput results (PubChem)
